Source: PubChem (National Center for Advancing Translational Sciences (NCATS))
VP16 counter: VP16 counterscreen qHTS for inhibitors of ROR gamma transcriptional activity | Drosophila S2 Gal4-VP16 UAS-luciferase, luminescence, 20 h | Potency, µM (highest dose often 53.6 µM), for inactives: top-dose activity, negative = inhibition, actives largely listed as inhibitors | hit rate 3.5% among 310,000 | AID 2546, 2010;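 also: Gal4-VP16 expression switched on by copper sulfate through the metallothionein promoter; nearly all actives have a fitted effect of over 50% in size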
TDP1 inh: qHTS Assay for Inhibitors of Tyrosyl-DNA Phosphodiesterase (TDP1); hit rate 0.28% among 350,000; recombinant TDP1, AlphaScreen DNA substrate cleavage; Potency, µM (top dose mostly 130 µM), without a hit: at the top dose activity change, negative = inhibition, most hits filed as inhibitors; also: nearly all actives have a fitted effect of over 40% in size
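E. coli-derived human Tdp1, 1 nM final. Cpd preinc 15 min RT; substrate 15 nM final, 5 min RT; AS bead mix 10 ug/ml final, 10 min RT. Signal loss = tyrosine-FITC cleavage. No-enzyme wells = max signal.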
DT40 TDP1 CPT: qHTS for Inhibitors of human tyrosyl-DNA phosphodiesterase 1 (TDP1): qHTS in cells in presence of CPT; chicken DT40 Tdp1-/-;hTDP1 cells + 20 nM CPT, ATP luminescence, 48 h; Potency, µM (doses to about 46.2 µM), without a hit: at the highest dose activity change, negative = growth inhibition, usual class: inhibitors; hit rate 12% among 420,000; also: nearly all actives have a fitted effect of over 55% in size
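Chicken DT40 Tdp1-/- cells complemented with human TDP1, 400 cells/well, exposed to compounds plus 20 nM camptothecin for at least 48 h at 37 C; viability read as ATP content by CellTiter-Glo luminescence.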
RORgamma inh: qHTS for inhibitors of ROR gamma transcriptional activity | Nuclear receptor ROR-gamma (Mus musculus), P51450 | Drosophila S2 Gal4-RORgamma UAS-luciferase reporter, 20 h | Potency, µM (series often up to 53.6 µM), for the others: top-dose activity change, negative = inhibition, usual class: inhibitors | hit rate 5.4% among 310,000 | AID 2551, 2010; also: nearly all actives have a fitted effect of over 60% in size
Target sequence (P51450 whole entry, looked up, the tested form may be a part): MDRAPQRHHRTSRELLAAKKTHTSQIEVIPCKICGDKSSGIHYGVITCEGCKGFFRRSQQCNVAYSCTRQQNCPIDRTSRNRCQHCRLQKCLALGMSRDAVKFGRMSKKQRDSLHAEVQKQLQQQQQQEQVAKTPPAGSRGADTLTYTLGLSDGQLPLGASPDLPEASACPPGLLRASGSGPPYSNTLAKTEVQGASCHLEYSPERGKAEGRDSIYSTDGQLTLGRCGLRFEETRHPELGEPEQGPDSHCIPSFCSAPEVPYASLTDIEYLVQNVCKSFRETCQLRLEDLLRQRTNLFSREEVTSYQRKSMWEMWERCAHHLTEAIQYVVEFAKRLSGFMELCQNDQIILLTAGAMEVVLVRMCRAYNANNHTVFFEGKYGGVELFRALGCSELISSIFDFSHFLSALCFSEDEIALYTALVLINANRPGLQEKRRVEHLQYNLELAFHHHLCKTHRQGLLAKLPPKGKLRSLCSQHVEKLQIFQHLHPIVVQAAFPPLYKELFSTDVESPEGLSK
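Drosophila Schneider cells stably carrying a metallothionein-driven Gal4 DBD–ROR gamma fusion and a UAS-Photinus luciferase reporter were exposed to compound for 1 hr, then induced with copper sulfate (700 uM final) for 20 hr at ambient temperature before luminescence reading.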
TDP1 cell noCPT: qHTS for Inhibitors of human tyrosyl-DNA phosphodiesterase 1 (TDP1): qHTS in cells in absence of CPT. DT40 Tdp1-/- hTDP1 cells, no CPT, ATP luminescence, 48 h. hit rate 15% among 420,000. Potency, µM (titrated, usually from 46.2 µM), without a hit: at the highest dose activity change, negative = growth inhibition, usual class: inhibitors; also: nearly all actives have a fitted effect of over 55% in size
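A cellular qHTS used chicken DT40 cells lacking endogenous Tdp1 but carrying stably transfected human TDP1. Compounds were applied without camptothecin, and cell growth kinetics were judged by ATP-dependent luminescence after ≥48 hr.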
* hit, by the source's call; ? = inconclusive; . = not tested or not shown; [ ] = dose if it differs, or a comment. This is a sample that favours compounds with a hit; in the whole collection about 19% have one here. Calls follow the shape of the dose curve; as a rule, active = well fitted curve in the direction sought with a large enough effect; inconclusive = small, poorly fitted or top-dose-only effect, or another doubt; inactive = no such curve, though single readings can be large; an effect the other way counts as inactive or inconclusive. % is scaled to controls: 0 for no effect and ±100 for the full control effect; potency is read from the fitted curve at half-maximal effect.

SMILES	VP16 counter	TDP1 inh	DT40 TDP1 CPT	RORgamma inh	TDP1 cell noCPT
CC(=O)N1C2(C=CC1(C)C(=O)NCc1ccc(C)o1)CCCCC2 (configuration not stated)	?	9%	.	13%	.
O=C(c1ccc2c(c1)OCO2)N1CCN(c2cccc(C(F)(F)F)c2)CC1	1%	-11%	18µM*	1%	21µM*
CC1CCN(S(=O)(=O)c2ccc(C(=O)Nc3ncccc3O)cc2)CC1	-27%	-12%	?	?	15µM*
CCC(C)n1c(=N)c(C(=O)NCc2ccccc2)cc2c(=O)n3cc(C)ccc3nc21 (configuration not stated)	.	.	?	.	16µM*
CSc1ccc(NC(=O)NCc2ccccc2)cc1	10%	0%	5%	13%	-15%
O=C1NC[C@H](Cc2ccccc2)N(CC2CCN(CCC34CC5CC(CC(C5)C3)C4)CC2)C1=O	.	.	21µM*	.	?
C[C@@H]1CN([C@H](C)CO)C(=O)c2cccc(NC(=O)Nc3ccc(C(F)(F)F)cc3)c2O[C@H]1CN(C)S(=O)(=O)c1cccs1	.	2%	8.2µM*	.	16µM*
CCOc1ccccc1NC(=O)c1nc(S(=O)(=O)Cc2cccc(C)c2)ncc1Cl	2.5µM*	5%	1.2µM*	8.9µM*	0.65µM*
Cc1ccc(CNC(=O)CSc2nc3n[nH]c(C)c3c(=N)n2-c2ccccc2Cl)cc1	.	2%	18µM*	.	23µM*
O=C(CCCCn1c(=O)[nH]c2ccsc2c1=O)NCc1ccc2c(c1)OCO2	5%	0%	-20%	10%	-7%
Cc1ccc2nc(NC(=O)CSc3ncc(C(=O)Nc4ccccc4)c(=O)n3C)sc2c1	.	5%	-3%	.	2%
COc1ccc(COc2cc(-c3cccc(OC)c3)nc3ccc(NC(=O)c4ccc(N(C)C)cc4)cc23)cc1	1%[40.7 µM]	12%[96 µM]	3.7µM*	3%[40.7 µM]	3.7µM*
COc1cc(OC)cc(C(=O)OCC(=O)NC(c2ccccc2)c2ccccc2)c1	.	-1%	2%	.	-11%
Cc1cc(C)cc(N=c2c([N+](=O)[O-])nn(-c3ccc(Cl)cc3)n2O)c1	1%[10 µM]	8%	9.2µM*	14%	15µM*
O=S(=O)(c1ccccc1)N1CCNc2ccccc21	.	.	6%	.	-23%
O=C(CSc1nnc(NCc2ccccc2)s1)c1ccco1	?	3%	-25%	?	-8%
CCc1ccc(NC(=O)C2CCN(S(=O)(=O)c3c(C)noc3/C=C/c3cccs3)CC2)cc1	.	-5%	?	.	18µM*
Cc1nc2c(c(C)nn2-c2ccccc2)c(C)c1CCC(=O)Nc1ccc(CN2CCCC2)cc1	-19%	8%	16µM*	-4%	?
CCOc1ccccc1Nc1nnc(-c2cc3cc(OC)ccc3oc2=O)s1	.	3%	8.2µM*	.	7.3µM*
CCc1ccc(S(=O)(=O)NCc2cccn2Cc2cccc(C)c2)cc1	.	9%	?	.	?
CCOC(=O)c1noc2ncnc(N3CCC(C)CC3)c12	.	6%	?	.	-29%
Cc1ccc(NC(=O)Cn2sc3nc(C)cc(C)c3c2=O)c(Cl)c1	?	.	2.9µM*	?	2.9µM*
COc1cc2nc(N3CCCN(C)CC3)nc(NC3CCNCC3)c2cc1OC	.	.	11µM*	.	13µM*
Cc1ccccc1OCc1n(CC(=O)OC2CC(C)CCC2C(C)C)c2ccccc2[n+]1C (configuration not stated)	18µM*	5%	10µM*	?	2.6µM*
Cc1cc(Cl)c(OCCOCCN2CCN(C)CC2)c(Br)c1	11%	.	?	27%[1.91 µM]	?
SMILES	VP16 counter	TDP1 inh	DT40 TDP1 CPT	RORgamma inh	TDP1 cell noCPT
CCCSc1ncc(Cl)c(C(=O)Nc2sc3c(c2C(=O)NCCCOC)CCCC3)n1	.	.	13µM*	.	11µM*
N/C(=N\OC(=O)c1ccccc1)C(C(=O)NOC(=O)c1ccccc1)C1CCCCC1 (configuration not stated)	.	.	26µM*	.	18µM*
CCC1(c2ccccc2)NC(=O)N(Cc2cccc([N+](=O)[O-])c2)C1=O (configuration not stated)	-1%	.	?	12%	-12%
CCOC(=O)c1ccc(N2CCN(c3ccccc3F)CC2)c(NC(=O)Nc2ccccc2)c1	-18%	0%	16µM*	7%	16µM*
COc1ccc(-n2nnnc2-c2ccccc2)cc1	6%	-3%	3.7µM*	1%	2.9µM*
CC(C)(C)Nc1nc2cc([N+](=O)[O-])ccc2o1	-3%	4%	-17%	-15%	-23%
CCN(CC)c1cc2c(c3c1ccn3C)C1CCC2C1 (configuration not stated)	.	.	26µM*	.	?
COc1cccc(CNc2cccc3cccnc23)c1O	.	3%	?	-13%[0.365 µM]	?
COc1ccc(/C=C2\SC(=S)N(CC3CCCO3)C2=O)cc1 (configuration not stated)	2%	9%	16%	23%	-9%
CCCCNC(=S)N1CCn2cccc2C1c1ccc(F)cc1 (configuration not stated)	8%	6%	16µM*	-106%	?
O=C(N/N=C\c1ccc(CNS(=O)(=O)c2ccccc2)o1)C(=O)Nc1ccc(F)cc1	16%	-2%	?	?	?
O=C(N/N=C\c1ccccn1)c1cccc(C(=O)N/N=C\c2ccccn2)n1	.	.	-5%	.	?
CC1(C)Cc2c(sc(NC(=O)COc3ccccc3)c2C#N)C(C)(C)N1	-12%	1%	?	-7%	-28%
Oc1cccc(C=NN=C2c3ccccc3-c3ccccc32)c1	.	.	-2%	.	-30%
COc1cc(-c2nnc(SCC(=O)Nc3ccc(F)c(Cl)c3)o2)cc(OC)c1OC	.	6%	-4%	.	3%
O=C(C1CCC1)N1CCN(c2ccc(C(F)(F)F)cc2[N+](=O)[O-])CC1	4µM*	4%	?	7.1µM*	?
CCOc1ccc(Sc2cc(C(=O)NCCc3ccccc3)c3ccccc3n2)cc1	.	5%	-15%	.	-28%
COc1ccc(-c2cc(C(F)F)n3ncc(C(=O)Nc4cccc(S(=O)(=O)N5CCOCC5)c4)c3n2)cc1	-24%	-2%	-6%	-13%	?
S=C(NC1CCCC1)N1CCOCC1	9%	-5%	14%	-16%	13%
Cc1ccc(-c2cc(-c3ccc(F)cc3)c(C#N)c(N)n2)o1	?	0%	?	41%	?
O=C(N/N=C/c1ccc(Cl)c([N+](=O)[O-])c1)c1cc(-c2ccc3c4c(cccc24)CC3)n[nH]1	-2%	.	-28%	9%	?
C[C@H](CO)N1C[C@H](C)[C@@H](CN(C)Cc2ccc(C(=O)O)cc2)Oc2c(NS(=O)(=O)c3cccs3)cccc2C1=O	.	1%	-12%	.	-1%
Cc1cc2c(cc1[N+](=O)[O-])NC(CNC(C)C)CC2 (configuration not stated)	1%	2%	-29%	1%	?
COc1cc(NS(=O)(=O)c2ccc([N+](=O)[O-])cc2)c2ncccc2c1	0.89µM*	24%	.	0.89µM*	.
CCN1CCN(C(c2cccs2)C(C)NS(=O)(=O)c2ccc(F)cc2)CC1 (configuration not stated)	-8%	6%	-22%	0%	-27%
